# Assay outcomes (PubChem)
# In the library only some 10% were active in any assay of this set; here they are far more common.
# GPT2 inhibitor: GPT2 alanine aminotransferase inhibition; Q8TD30; Recombinant GPT2, coupled pyruvate oxidase/HRP Amplex Red fluorescence; Potency, µM (series often up to 57.7 µM), usual class: inhibitors; actives 0.25% (n = 100,000); AID 1671188; note: nearly all actives have a fitted effect of over 60% in size
#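 Recombinant GPT2 (10ng/uL) with 250uM a-KG and 2mM L-alanine, 30 min at room temperature, in HEPES pH 7.5 buffer. Pyruvate detected by pyruvate oxidase/HRP/Amplex Red fluorescence after 30 min in the dark; AOA (50uM) as positive control.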
# 3T3 cytotox: kills NIH 3T3 cells; NIH 3T3 viability, CellTiter-Glo ATP luminescence, 48-72 h; actives 4.3% (n = 94,000); AID 1345082; Potency, µM (titrated, usually from 96.7 µM), usual class: inhibitors; note: nearly all actives have a fitted effect of over 55% in size
#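 Cytotoxicity is measured as loss of cellular ATP: NIH 3T3 cells (400/well) are exposed to compound for 48 or 72 hr at 37 °C, then CellTiter-Glo luminescence is imaged after 10 min at room temperature.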
# HEK293 tox: kills HEK 293 cells. HEK 293 viability, ATP luminescence (CellTiter-Glo), 48-72 h. Potency, µM (doses to about 115 µM), most hits filed as inhibitors. actives 6.6% (n = 94,000). AID 1345083; note: nearly all actives have a fitted effect of over 60% in size
#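 Read-out: CellTiter-Glo ATP luminescence. Cells: HEK 293, 250 cells/well. Exposure: 48 or 72 hr, 37 degree Celsius.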
# FLuc inh: Photinus pyralis luciferase inhibition; P08659; purified P. pyralis luciferase, luminescence, biochemical; Potency, µM (doses to about 115 µM), actives largely listed as inhibitors; actives 2.5% (n = 76,000); note: nearly all actives have a fitted effect of over 65% in size
#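 Purified 10nM P. pyralis luciferase with 10uM D-luciferin and 10uM ATP in 50mM Tris acetate pH 7.5, 10mM Mg acetate, 0.01% Tween-20, 0.05% BSA. qHTS titration; luminescence read by CCD imager.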
# hNpr1 antagonist: antagonists of human natriuretic peptide receptor Npr1. actives 1.6% (n = 76,000). HEK293 hNpr1 GloSensor cGMP, ANP-stimulated luminescence. P16066. AID 1347048. Potency, µM (series often up to 46.3 µM), usual class: inhibitors; calls by dose curve; note: nearly all actives have a fitted effect of over 60% in size
# Target sequence (P16066 whole entry, looked up): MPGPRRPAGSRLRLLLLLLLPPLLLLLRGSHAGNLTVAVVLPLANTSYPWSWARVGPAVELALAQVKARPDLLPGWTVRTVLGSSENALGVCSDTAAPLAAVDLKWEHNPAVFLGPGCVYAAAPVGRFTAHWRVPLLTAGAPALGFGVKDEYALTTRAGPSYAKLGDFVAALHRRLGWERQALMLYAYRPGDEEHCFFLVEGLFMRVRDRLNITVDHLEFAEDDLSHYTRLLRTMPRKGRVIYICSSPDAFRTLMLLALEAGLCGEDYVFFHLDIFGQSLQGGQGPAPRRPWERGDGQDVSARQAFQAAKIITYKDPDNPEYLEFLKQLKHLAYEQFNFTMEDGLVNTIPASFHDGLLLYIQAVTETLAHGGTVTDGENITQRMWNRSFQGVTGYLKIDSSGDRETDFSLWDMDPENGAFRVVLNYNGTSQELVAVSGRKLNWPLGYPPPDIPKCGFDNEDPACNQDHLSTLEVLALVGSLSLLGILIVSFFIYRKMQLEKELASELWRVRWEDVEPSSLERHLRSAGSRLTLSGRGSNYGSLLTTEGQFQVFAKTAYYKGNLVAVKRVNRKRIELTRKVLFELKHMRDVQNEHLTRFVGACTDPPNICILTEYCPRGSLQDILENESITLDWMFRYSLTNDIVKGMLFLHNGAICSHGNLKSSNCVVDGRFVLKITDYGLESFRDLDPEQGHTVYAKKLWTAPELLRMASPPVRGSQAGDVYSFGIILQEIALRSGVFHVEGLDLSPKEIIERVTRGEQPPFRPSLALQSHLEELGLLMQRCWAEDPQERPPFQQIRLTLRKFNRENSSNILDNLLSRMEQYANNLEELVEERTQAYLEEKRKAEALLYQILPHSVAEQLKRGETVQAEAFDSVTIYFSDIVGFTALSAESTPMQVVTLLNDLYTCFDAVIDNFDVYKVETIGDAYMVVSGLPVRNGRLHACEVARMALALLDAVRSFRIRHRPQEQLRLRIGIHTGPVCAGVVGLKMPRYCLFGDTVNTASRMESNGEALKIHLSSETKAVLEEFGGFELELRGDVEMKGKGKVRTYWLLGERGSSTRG
#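 HEK293 cells stably expressing human Npr1 and cGMP GloSensor pGS-40F, loaded 2 h with 2% GloSensor reagent, given compound 30 min at room temperature. Luminescence read before and 20 min after 0.1 nM hNppA.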
# A number is an active result; n = inactive; u = inconclusive; x = no result given. Unless noted, calls come from the whole dose curve; as a rule, active = well fitted curve in the direction sought with a large enough effect; inconclusive = small, poorly fitted or top-dose-only effect, or another doubt; inactive = no such curve, though single readings can be large; an effect the other way counts as inactive or inconclusive.
SMILES,GPT2 inhibitor,3T3 cytotox,HEK293 tox,FLuc inh,hNpr1 antagonist
Cc1ccc(CNC(=O)N2CCCC(Cc3noc(-c4ccccc4)n3)C2)cc1 (stereo not drawn),n,25.1µM,28.2µM,n,n
CN(Cc1ccccc1)C(=O)CN1C(=O)COc2ccc(C(=O)COc3ccccc3F)cc21,n,n,50.1µM,n,n
COc1ccc(C(=O)N2CCC3(CC2)C(=NC2CCCCC2)NC(=O)N3c2cc(F)cc(F)c2)cc1,n,32µM,n,x,x
O[C@H]1[C@H](NCC2CC2)[C@H]2CO[C@H](O2)[C@@H]1N1CCCCC1,n,n,n,n,n
Cc1ccc(-c2cn3c(n2)CO[C@@H](CNS(C)(=O)=O)C3)cc1,n,n,n,n,n
COc1ccc(Cn2c(=O)c(C(=O)N3CCN(C(=O)c4cccc(Cl)c4)CC3)nc3cccnc32)cc1,n,u,u,x,x
OC(c1cccc(C(F)(F)F)c1)c1nc(Nc2ccccc2)n[nH]1 (stereo not drawn),n,u,89µM,n,n
CN1CCCC12Cc1ccccc1CN(C(=O)C1CCCC1)C2 (stereo not drawn),n,n,n,x,x
COc1cccc(CNC(=O)CNC(=O)c2cccc(-c3ccc(C(F)(F)F)cc3)c2)c1,n,u,22.4µM,x,x
Cc1ccc(-c2ccc3nnc(CNC(=O)c4cc(Cl)ccc4F)n3n2)cc1,n,u,u,n,n
Cn1ccnc1C(=O)N1CCCC(c2nn(C)c(=O)n2C2CCCC2)C1 (stereo not drawn),n,n,n,x,x
COc1cccc(-c2ccccc2NC(=O)C2CCN(Cc3ccc(F)cc3)CC2)c1,n,22µM,32µM,n,n
COc1cc(-c2nccc3c(=O)cc(N(C)c4ccccc4)oc23)ccn1,n,10µM,u,n,n
CC1=C[C@@H](CNCc2ccc(Cl)cc2)[C@H](C(C)C)C[C@H]1Cc1nnc(-c2cncn2C)o1,n,40µM,79µM,n,n
CN(CC1CCOC1)C(=O)Nc1ccccc1 (stereo not drawn),n,n,n,n,n
CNC(=O)c1cc(C2CC2)nc2onc(C3CCCN3C(=O)NC(C)C)c12 (stereo not drawn),x,n,n,x,x
CCS(=O)(=O)c1ncc(CN(C)Cc2ccc3nonc3c2)n1CCc1ccccc1,n,n,22.4µM,n,n
Cc1ccc(NC(=O)Cn2ccn3nc(-c4ccc(F)cc4)c(CO)c3c2=O)cc1F,n,n,n,n,n
COc1ccc(-c2ccc3nnc(CNC(=O)c4ccc(C)c(C)c4)n3n2)cc1,u,n,u,n,n
O=C(CC1C(=O)NCCN1Cc1cccc(Oc2ccccc2)c1)NCc1ccco1 (stereo not drawn),n,u,25µM,n,n
O=C(NC[C@H]1OC[C@@H](NCc2ccccc2F)[C@@H]1O)Nc1ccccc1,n,n,n,n,n
CC(C)CCN1CCOc2cc(C(=O)Nc3ccc4cn[nH]c4c3)ccc2C1,n,u,89µM,u,n
O=C(C1CC1)N1CCC(C(=O)N2CCC(N3Cc4ccccc4C3=O)CC2)CC1,n,n,n,x,x
Cc1ncsc1CN1CCC(Cc2ncc(C)n2CC2CC2)C1 (stereo not drawn),n,n,n,n,n
OC(c1cccc(C(F)(F)F)c1)c1nc(Nc2ccc(N3CCOCC3)cc2)n[nH]1 (stereo not drawn),u,n,u,35µM,u
SMILES,GPT2 inhibitor,3T3 cytotox,HEK293 tox,FLuc inh,hNpr1 antagonist
CC(=O)NCCNC[C@@H]1C=C(C)[C@H](Cc2nnc(-c3ccc(C)cc3)o2)C[C@H]1C(C)C,n,40µM,56µM,n,n
C=CCOc1c(OC)ccc2c1CN(CC1CC1)C(=O)CCN2C[C@@H](O)COCc1ccccc1,x,u,45µM,x,x
COc1ccc(Nc2ccnc(N3CCCC(C(=O)NCc4cccc(Cl)c4)C3)n2)cc1 (stereo not drawn),n,u,u,x,x
C[S+](=O)([O-])c1cccc(NC(=O)Cc2c[nH]c3ncc(-c4cccnc4)cc23)c1,n,35µM,u,n,n
CN1CCN(Cc2nnc(C(=O)N3CCC[C@@H]3C(c3ccccc3)c3ccccc3)n2-c2ccccc2)CC1,u,u,u,n,n
O=C(c1ccc(C(F)(F)F)cc1)N1CCC2(C1)C(=NC1CCCCC1)NC(=O)N2c1cc(F)cc(F)c1 (stereo not drawn),n,25µM,n,x,x
COc1ccc(-c2[nH]nc3ncc(-c4cccnc4)nc23)c(C)c1,n,28µM,u,n,n
COc1ccc(C(=O)N2CCC3(CC2)OC(=O)N(Cc2ccccc2F)C3(C)c2ccccc2)cn1 (stereo not drawn),n,u,u,n,n
COc1ccc(-c2cc3c(=O)n(CCNC(=O)Cc4ccc(C)cc4)ccn3n2)cc1,n,n,u,u,u
CSCC(=O)N1CC[C@H](NC(=O)NC(C)C)[C@H]1C(=O)N(C)CC(N)=O,n,n,n,n,n
C[C@@H](Nc1ccc(-c2nc(CCCc3ccccc3)no2)cn1)C(N)=O,n,n,n,n,n
Cc1noc2c(NC(C)C)cc(-c3cccc(C(F)(F)F)c3)nc12,n,u,100µM,n,n
CN1C(=O)[C@H]2CN(Cc3ccc(Cl)c(F)c3)C[C@H]2C1=O,n,n,n,n,n
CCN(CC)C(=O)CCc1c(C)nn(-c2ccccc2C)c1Oc1cccc(F)c1,n,u,39.8µM,n,n
CCN1c2cc(C(=O)Nc3ccc(OC)cc3)ccc2C(=O)N2CCCCCC21 (stereo not drawn),n,u,u,n,n
O=C(Cc1c[nH]c2ncc(-c3ccccc3)cc12)NCc1ccncc1,n,28µM,u,n,n
O=C(NC[C@H]1Cn2c(-c3ccc(F)cc3)cnc2CO1)c1ccc(Cl)cc1,n,u,89µM,u,18µM
O=C(NCc1ccc(F)cc1)C1CCN(c2nccc(Nc3ccccc3Cl)n2)CC1,n,u,u,x,x
O=C(c1ccc(-n2cnnn2)cc1O)N1CCCC(CCc2ccc(F)cc2)C1 (stereo not drawn),n,u,35.5µM,n,u
CC(C)C(=O)Nc1ccc(C2(C(=O)NCc3ccc(F)c(Cl)c3)CCC2)cc1,n,35µM,79µM,n,n
Cc1ccc(-c2noc([C@@H]3C[C@@H](O)CN3Cc3ccc(S(C)(=O)=O)cc3)n2)cc1F,n,u,u,71µM,n
CN1CC2(CCCN(CC3CC3)C2)c2cc(C(=O)Nc3ccn(C)n3)ccc21 (stereo not drawn),n,n,u,n,n
O=C(NC1CCCN(c2cc(-c3ccc(F)cc3)[nH]n2)C1)c1ccc(Br)o1 (stereo not drawn),n,u,31.6µM,u,n
COc1cccc(CN2C[C@@H](CO)[C@H](NC(=O)C3CCC3)C2)c1,n,n,n,n,n
